Assay outcomes from PubChem.
RORg inh – blocks mouse ROR gamma transcriptional activity; Potency, µM (series often up to 53.6 µM), for the others: at the top dose activity change, negative = inhibition, most hits filed as inhibitors; hit rate 5.4% among 310,000; AID 2551; P51450; Drosophila S2 Gal4-RORgamma UAS-luciferase reporter, 20 h; further: potency means the concentration at half of the fitted maximal effect; nearly all actives have a fitted effect of over 60% in size
Target sequence (P51450 whole entry, looked up, the tested form may be a part): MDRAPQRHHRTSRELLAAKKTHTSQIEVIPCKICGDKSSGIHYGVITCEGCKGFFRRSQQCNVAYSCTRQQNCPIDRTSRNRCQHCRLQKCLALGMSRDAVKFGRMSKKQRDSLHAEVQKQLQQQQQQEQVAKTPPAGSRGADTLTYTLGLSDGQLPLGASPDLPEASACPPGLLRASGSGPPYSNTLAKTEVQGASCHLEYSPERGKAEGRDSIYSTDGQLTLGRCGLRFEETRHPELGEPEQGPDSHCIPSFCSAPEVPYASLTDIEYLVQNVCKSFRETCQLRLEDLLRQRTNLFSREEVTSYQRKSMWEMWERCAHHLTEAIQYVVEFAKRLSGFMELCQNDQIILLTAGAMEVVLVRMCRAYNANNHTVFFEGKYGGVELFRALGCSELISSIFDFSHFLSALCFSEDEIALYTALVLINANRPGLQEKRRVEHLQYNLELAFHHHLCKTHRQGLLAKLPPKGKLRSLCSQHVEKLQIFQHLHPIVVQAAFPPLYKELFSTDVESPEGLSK
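Stable Schneider cell line, Gal4 DNA-binding domain fused to ROR gamma, UAS-luciferase. Cmpd 1 hr RT → CuSO4 700 uM final → 20 hr RT → luciferase reagent 10 min → luminescence.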
ELG1 repair inh – inhibitors of ELG1-dependent DNA repair in HEK293T cells | HEK293T ELG1-luciferase reporter, luminescence, 16 h; DNA damage induced by 5-fluorouridine | Potency, µM (top dose mostly 46.1 µM), without a hit: at the highest dose activity change, negative = inhibition, hits mostly inhibitors | hit rate 2.3% among 330,000 | AID 504467; further: potency means the concentration at half of the fitted maximal effect; nearly all actives have a fitted effect of over 55% in size
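DMSO vehicle served as the neutral condition. Each well held 2,000 cells given 5-fluorouridine plus compound; after 16 hr at 37 °C/5% CO2, ONE-Glo was added and luciferase measured 30 min later.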
IL1B secr inh – blocks inflammasome-driven IL-1 beta release; THP-1 LPS/ATP IL-1B secretion, AlphaLISA, 16 h; active compounds read low; activity change, % at 57.5 µM; hit rate 4.7% among 360,000; in the data active means activity change below about -50%; inconclusive means mostly about -30% to -49%
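Secreted IL-1B measured by AlphaLISA bead assay after 16 h compound exposure of THP-1 cells; compounds (final up to 57.5 uM) added 1 h before LPS (250 ng/mL) and ATP (1.25 mM) stimulation; lower signal means less secretion.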
VP16 counter – Gal4-VP16 reporter inhibition counter-screen; AID 2546; hit rate 3.5% among 310,000; Drosophila S2 Gal4-VP16 UAS-luciferase, luminescence, 20 h; Potency, µM (top dose mostly 53.6 µM), inactives show at the top dose activity, negative = inhibition, hits mostly inhibitors;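 further: Gal4-VP16 expression switched on by copper sulfate through the metallothionein promoter; potency means the concentration at half of the fitted maximal effect; nearly all actives have a fitted effect of over 50% in size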
DT40 TDP1 no CPT – qHTS for Inhibitors of human tyrosyl-DNA phosphodiesterase 1 (TDP1): qHTS in cells in absence of CPT | hit rate 15% among 420,000 | DT40 Tdp1-/- hTDP1 cells, no CPT, ATP luminescence, 48 h | Potency, µM (doses to about 46.2 µM), for the others: at the top dose activity change, negative = growth inhibition, most hits filed as inhibitors; further: potency means the concentration at half of the fitted maximal effect; nearly all actives have a fitted effect of over 55% in size
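Readout: luminescence from CellTiter-Glo after 30 min in the dark at RT. Cells: DT40 Tdp1-/- with stable hTDP1, 400/well. Exposure: compounds alone, ≥48 hr, 37 °C.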
TDP1 cell CPT – DT40-hTDP1 cell growth loss with CPT; chicken DT40 Tdp1-/-;hTDP1 cells + 20 nM CPT, ATP luminescence, 48 h; Potency, µM (series often up to 46.2 µM), without a hit: top-dose activity change, negative = growth inhibition, hits mostly inhibitors; hit rate 12% among 420,000; further: potency means the concentration at half of the fitted maximal effect; nearly all actives have a fitted effect of over 55% in size
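Cell growth measured by CellTiter-Glo luminescence after a minimum 48 h, 37 C compound exposure with 20 nM CPT in Tdp1-knockout DT40 cells stably expressing hTDP1, seeded 400/well; qHTS titration format.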
ELG1 FLuc counter – luciferase inhibition in cell-free luciferin readout for ELG1 hits; shares compounds with ELG1 repair inh; cell-free firefly luciferase luminescence counter-screen, ViewLux; Potency, µM (top dose mostly 46.1 µM), for inactives: at the highest dose activity change, negative = inhibition, hits mostly inhibitors; hit rate 3% among 350; further: potency means the concentration at half of the fitted maximal effect
ELG1 Luc conf – inhibits ELG1-dependent DNA repair in HEK293T cells, confirmed | shares compounds with ELG1 repair inh | HEK293T ELG1-luciferase levels, luminescence; cells co-treated with 5-fluorouridine | Potency, µM (highest dose often 46.1 µM), for the others: at the highest dose activity change, negative = inhibition, usual class: inhibitors | hit rate 68% among 670 | AID 624248; further: potency means the concentration at half of the fitted maximal effect; nearly all actives have a fitted effect of over 55% in size
ELG1 MMS Luc – MMS-stimulated human ELG1 repair inhibition, confirmed. shares compounds with ELG1 repair inh. HEK293T luciferase-tagged ELG1 level, MMS stimulated. Potency, µM (highest dose often 46.1 µM), for the others: at the highest dose activity change, negative = inhibition, usual class: inhibitors. hit rate 53% among 670. AID 624249; further: potency means the concentration at half of the fitted maximal effect; nearly all actives have a fitted effect of over 60% in size
ELG1 5FU viab – confirmation of ELG1 repair inhibitors: viability with 5FU; shares compounds with ELG1 repair inh; cell viability with 5-FU, ELG1-dependent repair; Potency, µM (highest dose often 46.1 µM), without a hit: at the highest dose activity change, negative = viability loss, most hits filed as cytotoxic; 670 tested, under 10 active;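 further: ELG1-luc HEK293T cells cotreated with 5-fluorouridine at 10 µM final; potency means the concentration at half of the fitted maximal effect; viability measured 16 h after compound addition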
ELG1 MMS viab – confirmation of ELG1 repair inhibitors: viability with MMS; shares compounds with ELG1 repair inh; Cell viability with MMS, ELG1-dependent DNA repair; Potency, µM (series often up to 46.1 µM), for inactives: at the highest dose activity change, negative = viability loss, hits mostly cytotoxic; hit rate 33% among 670; AID 624251;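 further: ELG1-luc HEK293T cells co-treated with 10 µM MMS; potency means the concentration at half of the fitted maximal effect; viability read 16 h after compound addition; nearly all actives have a fitted effect of over 60% in size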
Cell viab unstim – counter-screen for ELG1 repair inhibitors: unstimulated cell viability. shares compounds with ELG1 repair inh. cell viability counter-screen, unstimulated, luminescence. Potency, µM (doses to about 45.9 µM), for the others: at the highest dose activity change, negative = loss of viability, usual class: cytotoxic. hit rate 8% among 900. AID 624252;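 further: potency means the concentration at half of the fitted maximal effect; compound exposure lasted 16 hours before reading; nearly all actives have a fitted effect of over 55% in size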
FLuc enzyme – firefly luciferase inhibition counter-screen. shares compounds with ELG1 repair inh. purified firefly luciferase, luminescence counter-screen. Potency, µM (series often up to 57.5 µM), inactives show at the highest dose activity, negative = inhibition, hits mostly inhibitors. hit rate 10% among 350; further: potency means the concentration at half of the fitted maximal effect
* hit, by the source's call; ? = inconclusive; nt = no result shown; [ ] = remark or other dose. Hits are enriched below; roughly 21% of the tested compounds scored in any of these assays. Unless noted, the call rests on the fitted dose curve; in most records, active means well fitted curve in the direction sought with a large enough effect; inconclusive means small, poorly fitted or top-dose-only effect, or another doubt; inactive means no such curve, though single readings can be large; an effect the other way counts as inactive or inconclusive. On the % scale 0 is the no-effect control and ±100 the full control effect.

SMILES	RORg inh	ELG1 repair inh	IL1B secr inh	VP16 counter	DT40 TDP1 no CPT	TDP1 cell CPT	ELG1 FLuc counter	ELG1 Luc conf	ELG1 MMS Luc	ELG1 5FU viab	ELG1 MMS viab	Cell viab unstim	FLuc enzyme
CC(C)OC(=O)N(C)C[C@@H]1OCc2cnnn2CCCC(=O)N([C@H](C)CO)C[C@H]1C	nt	nt	19	nt	-1%	3%	nt	nt	nt	nt	nt	nt	nt
O=C(CSc1nc(C2CC2)nc2ccccc12)Nc1ccccc1Cl	-11%	4%	-4	-3%	-25%	-23%	nt	nt	nt	nt	nt	nt	nt
COc1ccc(C(=O)N/C(=C\c2cccs2)c2nc3ccccc3[nH]2)cc1OC	20%	2.3µM*	0	-14%	-27%	-11%	nt	7.9µM*	1%	?	-1%	?	nt
CC(OC(=O)Cc1c(F)cccc1Cl)C(=O)NCCC1=CCCCC1 (configuration not stated)	22%	4%	12	-15%	-24%	?	nt	nt	nt	nt	nt	nt	nt
COc1ccccc1N1CCN(C2CCCN(S(=O)(=O)c3ccccc3)C2)CC1 (configuration not stated)	-1%	?	0	-1%	?	-25%	nt	nt	nt	nt	nt	nt	nt
CCc1ccccc1N(C1=NCCCS1)S(=O)(=O)c1ccc(C(C)(C)C)cc1	3%	5%	-4	?	?	?	nt	nt	nt	nt	nt	nt	nt
CCN(CC)S(=O)(=O)c1ccc(C(=O)Nc2cc(S(=O)(=O)N3CCOCC3)ccc2N2CCN(C)CC2)cc1	nt	nt	-29	nt	5%	8%	nt	nt	nt	nt	nt	nt	nt
CCOC(=O)c1cc(-c2cc(OC)c(OC)c(OC)c2)nc2c1c(=O)[nH]c(=O)n2Cc1ccccc1	-20%	13%	-9	-6%	?	?	42%	nt	nt	nt	nt	?	-5%
O=C1CC(c2ccc(O)c(O)c2)Oc2cc(O)cc(O)c21 (configuration not stated)	14%	-5%	2	7%	?	-23%	nt	nt	nt	nt	nt	nt	nt
COc1cc(O)c(C(CC(=O)N2CCOCC2)c2ccc3c(c2)OCO3)c(OC)c1 (configuration not stated)	-21%	9%	-7	-5%	?	-15%	nt	nt	nt	nt	nt	nt	nt
COc1ccc2c(c1)c(CC(=O)Nc1ccccc1OC)c(C)n2C(=O)c1ccc(Cl)cc1	25%	-20%	0	-11%	?	?	3%	10µM*	?	?	?	-3%	3%
O=C(CN(Cc1ccccc1)S(=O)(=O)c1cccc(C(F)(F)F)c1)NC1CCCCC1	-15%	3%	1	-1%	?	?	nt	nt	nt	nt	nt	nt	nt
CCC1CCCCN1CCCNC(=O)c1ccc2nc(N3CCC(C)CC3)sc2c1 (configuration not stated)	-34%	?	?	18%	?	?	102%	nt	nt	nt	nt	-12%	?
CCOc1ccccc1-n1nnc(-c2nc(-c3ccccc3)no2)c1N	nt	nt	nt	nt	-24%	1%	nt	nt	nt	nt	nt	nt	nt
COc1ccc(-c2cc(-c3ccc(C)cc3)nc(SCc3nnc(-c4ccccc4)o3)c2C#N)cc1OC	-15%	2.9µM*	10	3%	-30%	?	-1%	3.2µM*	-12%	?	13%	-3%	0%
Cn1nc(CC(=O)Nc2ccc3c(c2)CCC3)c2ccccc2c1=O	?	0.52µM*	89	?	1.6µM*	3.3µM*	-8%	?	0.71µM*	-8%	0.89µM*	?	-14%
COc1cc(C2=N/C(=C\c3ccccc3)C(=O)O2)cc(OC)c1OC	-32%	nt	nt	3%	-4%[9.04 µM]	-21%[9.04 µM]	nt	nt	nt	nt	nt	nt	nt
O=C(N/N=C/c1c(O)n(-c2ccc(Cl)cn2)c(=O)c2ccccc12)c1ccncc1	-15%	1%	6	-18%	-11%	-10%	nt	nt	nt	nt	nt	nt	nt
COC(=O)c1ccc(Nc2cc(C)nc(-c3ccccc3O)n2)cc1	-11%	?	-11	-8%	?	?	nt	nt	nt	nt	nt	nt	nt
COc1ccccc1NC(=O)N(Cc1ccco1)Cc1cc2ccc(C)c(C)c2[nH]c1=O	2%	8.2µM*	2	-3%	4.1µM*	3.7µM*	10%	4µM*	?	4%	?	?	-17%
COc1cccc(/C=C/C(=O)OCC(=O)c2ccccc2)c1OC	nt	?	18	nt	?	9%	nt	nt	nt	nt	nt	-3%	nt
Cc1ccsc1C(=O)N(Cc1cc2ccc(F)cc2nc1N1CCC(O)CC1)CC1CCCO1 (configuration not stated)	nt	nt	nt	nt	-5%	9%[9.04 µM]	nt	nt	nt	nt	nt	nt	nt
O=c1c2ccccc2nc(COc2ccccc2)n1/N=C/c1c[nH]c2ccccc12	?	2.3µM*	8	-2%	16µM*	?	nt	6.3µM*	-18%	?	4%	?	nt
COc1ccc(-c2cc(C(=O)N(C)Cc3nc4ccccc4c(=O)[nH]3)c3ccccc3n2)cc1OC	nt	2.3µM*	-24	nt	21µM*	?	nt	2.5µM*	7.1µM*	?	8.9µM*	?	nt
